In PubChem BioAssay AID624330 (Southern Research Specialized Biocontainment Screening …, 2012):
The whole screen tested about 340,000 compounds, of which about 2,100 (0.62%) were called active. A selection follows. Measured potencies and affinities stand elsewhere. Values without a mark were called inactive.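 How the source made its calls: active means first-screen hits whose inhibition reached a set limit at any dose in the follow-up dose series; inconclusive means inhibition above the set first-screen limit but never retested; inactive means the rest.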

Each compound was assayed against Rac GTPase-activating protein 1 (Homo sapiens) (UniProt Q9H0H5) (assay: MgcRacGAP GTPase-activating activity inhibitors, confirmation, biochemical, ADP Hunter fluorescence, primary and confirmatory (AID 624330;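 further: fluorescence reports GDP produced by GAP-driven GTP hydrolysis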)). Conditions: MgcRacGAP-stimulated Rac1 GTP hydrolysis, at 30 µM, stronger effect = higher value, GST-tagged Rac1 F28L mutant substrate.
Rac GTPase-activating protein 1 (Homo sapiens), sequence (Q9H0H5 whole entry, looked up): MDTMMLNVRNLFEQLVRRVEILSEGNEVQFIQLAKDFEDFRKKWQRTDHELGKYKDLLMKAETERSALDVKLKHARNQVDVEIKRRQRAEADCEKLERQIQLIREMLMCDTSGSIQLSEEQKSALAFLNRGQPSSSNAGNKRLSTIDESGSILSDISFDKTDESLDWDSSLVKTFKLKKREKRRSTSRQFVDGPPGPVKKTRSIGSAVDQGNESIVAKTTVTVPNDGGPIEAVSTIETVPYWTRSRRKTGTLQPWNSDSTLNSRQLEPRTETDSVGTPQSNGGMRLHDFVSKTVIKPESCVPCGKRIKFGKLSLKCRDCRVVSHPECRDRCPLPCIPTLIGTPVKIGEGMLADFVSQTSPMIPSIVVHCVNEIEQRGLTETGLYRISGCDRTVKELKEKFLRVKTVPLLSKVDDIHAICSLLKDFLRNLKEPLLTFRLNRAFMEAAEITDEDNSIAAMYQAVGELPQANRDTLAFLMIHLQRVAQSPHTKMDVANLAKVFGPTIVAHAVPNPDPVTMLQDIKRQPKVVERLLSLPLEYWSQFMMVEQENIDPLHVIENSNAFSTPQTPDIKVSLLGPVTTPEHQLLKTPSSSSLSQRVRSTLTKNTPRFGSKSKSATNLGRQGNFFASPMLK

SMILES | inhibition [%]
COCCOC1CCN(C(=O)C2CCC(=O)N(CCc3ccccc3)C2)CC1 (stereo not drawn) | 9.57
CCC(=O)c1ccc(CCCCCC(=O)O)s1 | 3.88
O=C(O)/C=C/C(=O)Nc1ccccc1SC(F)(F)F | -1
COc1ccc([N+](=O)[O-])cc1N(CC(=O)NCCCOC(C)C)S(C)(=O)=O | 7.79
Cc1ccc(C)c(NC(=O)C2CCCN(c3cnccn3)C2)c1 (stereo not drawn) | 14.2
C/C(=N\NC(=O)c1cc(O)ccc1O)c1cccc(NC(=O)c2cccc(Cl)c2)c1 | 25.5
C/C(=N\NC(=O)c1cccc(N/N=C(\C)c2ccccc2)c1)c1ccccc1 | 0.42
O=C(CCC1CCCN(C(=O)c2cncs2)C1)NCc1ccc(F)c(F)c1 (stereo not drawn) | 4.71
CC(C)Sc1nc2ccsc2c(=O)[nH]1 | 8.22
O=C(CC1CCCC1)Nc1ccc(Cl)c(S(=O)(=O)N2CCOCC2)c1 | 1.97
Cc1ccnc(NC(=S)NC(=O)/C=C/c2ccc(Cl)cc2)c1 | 3.91
CN(C)CCCn1c(SCc2c(Cl)cccc2Cl)nnc1-c1ccncc1 | 25.2
CCOCCCn1c(SCc2ccccc2)nnc1-c1ccncc1 | 7.47
Cc1cc(C)cc(NC(=O)c2cc3c(=O)n4ccccc4nc3s2)c1 | 7.35
CC(C)(C)NC(=O)COC(=O)c1ccc(Cl)nc1 | 2.54
COc1ccc(NC(=O)C[C@H]2C(=O)N(c3ccc(Br)cc3)C[C@@H]2c2ccc(OC)cc2)cc1 | 15.9
COc1ccc([C@H]2CN(c3ccccc3)C(=O)[C@@H]2CC(=O)Nc2ccccc2)cc1 | 9.26
COc1ccc(-c2csc(N(CCCN(C)C)C(=O)c3cc(OC)c(OC)c(OC)c3)n2)cc1 | 4.15
Nc1ccc2c(c1)Cc1cc([N+](=O)[O-])ccc1-2 | 14.4
O=[N+]([O-])c1ccc(N2CCN(c3ccccc3O)CC2)c(Cl)c1 | -5.04
O=[N+]([O-])c1ccc2c(c1)Cc1cc(F)ccc1-2 | -1.78
CC(C)(C)C(=O)N1CCN(c2ccc([N+](=O)[O-])cc2Cl)CC1 | 5.07
Brc1ccc(-c2noc(C3CCCCC3)n2)cc1 | 11.8
Cc1cc(C)n(-c2cccc(Cl)c2C#N)n1 | 7.18
CCOC(=O)c1c(C)c(C(=O)Nc2ccc(F)cc2)c(C)n1C | 1.27

SMILES | inhibition [%]
CCOC(=O)c1sc(C)c2c1NC1(CCCCCC1)NC2=O | 1.2
COc1cc(/C=N/NC(=O)c2cnccn2)cc(OC)c1OC | 3.55
COc1cccc(/C=N/NC(=O)c2cnccn2)c1 | 8.84
COc1cc(OC)c(OC)cc1/C=N/NC(=O)c1cnccn1 | 9.21
COc1ccc(/C=N/NC(=O)c2cccnc2)cc1O | 28.2
CSc1ccccc1NC(=O)CN1CCN(c2ccccn2)CC1 | 6.87
Cc1ccc2nc(C)cc(N/N=C/c3ccccc3O)c2c1 | 9.12
COc1ccccc1/C=N/Nc1cc(C)nc2ccc(C)cc12 | 14.4
COc1ccc2nc(C)cc(N/N=C/c3ccccc3)c2c1 | 19.7
COc1ccc2nc(C)cc(N/N=C/c3ccc(F)cc3)c2c1 | 13.3
COc1ccc(OC)c(S(=O)(=O)N2CCC3(CC2)CC(=O)c2ccccc2O3)c1 | 8.64
O=C(Nc1ccc(C(=O)O)cc1)/C(=C\c1ccc2c(c1)OCO2)NC(=O)c1ccccc1 | -1.61
O=C(COC(=O)c1ccc([N+](=O)[O-])o1)Nc1ccc(N2CCOCC2)cc1 | 10.6
C/C(=N\N(c1ccccc1)c1ccccc1)c1ccc(N)cc1 | 18.1
O=C(O)c1ccc(N(c2ccccc2)c2ccccc2)cc1 | 6.47
O=C(CSc1nc2ccc(NC(=O)CSc3nnnn3-c3ccccc3)cc2s1)Nc1ccccc1 | 2.46
CN(C)c1ccc(C(=O)N2CCCC2)cc1 | 3.64
CN(C)c1ccc(C(=O)NN2C(=O)c3ccccc3C2=O)cc1 | 8.64
C[C@@H]1CN([C@@H](C)CO)C(=O)c2cc(Br)cnc2O[C@H]1CN(C)C(=O)c1ccc2c(c1)OCO2 | 13.5
Cc1cccc(NC(=O)CCCN=C2NS(=O)(=O)c3ccccc32)c1C | -1.68
CCOc1ccc(/C=N/O)cc1 | 5.7
Cc1ccc(N=Cc2ccc(N(C)C)cc2)cc1 | 3.33
CCN(CC)c1ccc(/C=N/NC(=O)CC(C)C)cc1 | 5.15
CN(c1ccccc1)c1ccc(/C=N/NC(=O)CC#N)cc1 | 10.3
CCN(CC)c1ccc(/C=N/NC(=O)C(O)c2ccccc2)cc1 (stereo not drawn) | 9.04

SMILES | inhibition [%]
CN(C)c1ccc(C=Nc2ccccc2)cc1 | 0.89
NC(=S)N/N=C/c1ccccc1 | 11.7
CCN(CC)c1ccc(C=N/C(C#N)=C(\N)C#N)cc1 | 6.79
Cc1ccc(SCC(=O)n2nc(C)cc2C)cc1 | 3.7
CSc1nc(NS(=O)(=O)c2ccc(F)cc2F)nn1C | 6.35
Cc1ccc(S(=O)(=O)N2CCN(C(=O)Cn3nc(C)c([N+](=O)[O-])c3C)CC2)cc1 | 6.68
CC(C)Cn1c(N)c(C(=O)COC(=O)COc2cccc(C(F)(F)F)c2)c(=O)n(C)c1=O | 6.32
COC1CC(C)NC(=S)N1 (stereo not drawn) | 12.9
O=C(Cn1nnc2ccccc21)N/N=C/c1ccco1 | 10.9
COc1ccc(NC(=O)c2ccc3c(c2)C(=O)N(CC2CCCO2)C3=O)cc1O (stereo not drawn) | 0.29
O=C(CSc1nnc(-c2ccco2)n1Cc1ccccc1)c1ccccc1 | 13.1
O=C(CSc1nnc(-c2ccco2)n1Cc1ccccc1)NCc1ccccc1 | 5.14
O=C(NN=Cc1ccc2c(c1)CCC2)c1ccccc1[N+](=O)[O-] | 6.28
Cc1cc(C)nc(N2N=C(CSc3ccc(Cl)cc3)CC2=O)n1 | 3.87
COc1cccc(C(=O)NNC(=O)Cc2csc(N)n2)c1 | 10.7
CCn1c(SCC(=O)c2[nH]c(C)c(C(C)=O)c2C)nnc1-c1ccccc1 | 11.9
COc1ccc2cc(CN(C)C(=O)CN3C(=O)NC4(CCCC4)C3=O)ccc2c1 | 20.2
COc1ccccc1CC(=O)Nc1cc2oc3ccccc3c2cc1OC | 1.63
COc1cc2c(cc1NC(=O)CCC(=O)O)oc1ccccc12 | 17.1
CCCNC(=S)Nc1cc2oc3ccccc3c2cc1OC | 7.43
CNC(=S)Nc1cc2oc3ccccc3c2cc1OC | 13.3
NS(=O)(=O)c1ccc(CCNC(=O)c2ccc(Cl)nc2)cc1 | 4.85
COC(=O)C[C@@H]1C[C@@H]2c3cc(NC(=O)NC4CCCCC4)ccc3O[C@@H]2[C@H](CO)O1 | 0.31
CC(=O)c1ccc(N2CCN(C(=O)c3ccc(-c4ccccc4)cc3)CC2)cc1 | 6.62
CN1c2cccc3cccc(c23)N(C)C1(C)C | 17.8

SMILES | inhibition [%]
CN1c2cccc3cccc(c23)N(C)C1c1cccs1 | 29.9
Cc1[nH]c2ccc(-c3n[nH]c(=S)n3Cc3ccccc3)cc2c1C | 10.2
c1ccc(-c2csc(NNC3=NCCCCC3)n2)cc1 | -65.3
COc1ccc(CNC(=O)c2ccc[nH]2)cc1Cl | -1.95
COc1cc(-c2n[nH]c(=S)n2-c2ccccc2C(F)(F)F)cc(OC)c1OC | 0.91
CCn1c(C)nc2cc(C(=O)N/N=C/c3ccccc3C)ccc21 | 4.28
CCn1c(C)nc2cc(C(=O)N/N=C/c3ccc(O)c(O)c3O)ccc21 | -97
CCn1c(C)nc2cc(C(=O)N/N=C/c3cccc(OC)c3O)ccc21 | 15
CCn1c(C)nc2cc(C(=O)NN=Cc3ccc([N+](=O)[O-])cc3)ccc21 | 8.03
CCn1c(C)nc2cc(C(=O)N/N=C/c3ccccc3)ccc21 | 12.6
CCn1c(C)nc2cc(C(=O)N/N=C/c3ccc(N4CCOCC4)cc3)ccc21 | 9.18
O=C(O)CCCN1C(=O)c2ccc(Oc3cccc([N+](=O)[O-])c3)cc2C1=O | 1.11
Cc1ccc(OCC(=O)NNC(=O)c2ccco2)c(C)c1 | 8.22
O=C(O)[C@H](CSCc1ccccc1)NS(=O)(=O)c1ccc(F)cc1 | 9.02
CCCCn1c(SCC(=O)c2ccccc2)nc2ccsc2c1=O | 9.24
CCCCn1c(SCC(=O)Nc2cc(C)[nH]n2)nc2ccsc2c1=O | 9.99
C=CCn1c(SCC(=O)Nc2cc(C)on2)nc2sc(CC)cc2c1=O | -5.28
C=CCn1c(SCC(=O)NC2CC2)nc2sc(CC)cc2c1=O | 2.06
CN(Cc1ccccc1)C(=O)COC(=O)/C=C/c1ccco1 | 7.88
Cc1ccc(NC(=O)Cn2nc(C(=O)O)c3ccccc3c2=O)cc1S(=O)(=O)N1CCOCC1 | 5.1
COc1ccc2c(C)cc3nncn3c2c1 | 5.43
COc1ccc2c(C)cc3nnnn3c2c1 | 7.23
Nc1ccn([C@@H]2O[C@H](COS(=O)(=O)O)[C@@H](O)[C@H]2O)c(=O)n1 | 9.68
